Data from the supplement of paper PMC6555819.

Key:
Test in all cases: PBM binding z-score (relative to random genomic background probes); higher = stronger binding; sequences stand for … in GC…GCGATTGACAGCGTAGAATGAAGG
[1] = system: RARb homodimer (NR concentration 270 nM)
In short: (§1)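 Scanned fluorescence from custom Agilent 4×180K protein-binding microarrays was regression-normalized. Binding z-scores use random background probes as reference. Ligand-free nuclear receptor dimers were incubated on the arrays for 1 h and detected with antibodies against each partner (one per run).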

[2] = system: RARg:RXRa (NR concentration 270 nM, RXRa partner concentration 90 nM)
In short: as §1

[3] = system: RARg homodimer (NR concentration 270 nM)
In short: as §1

[4] = system: RXRa DBDmut IVT, anti-RXR (DBD mutation: RXRa K156A/R161A, NR concentration 90 nM)
In short: as §1

[5] = system: RXRa homodimer (NR concentration 180 nM)
In short: as §1

[6] = system: THRa:RXRa (NR concentration 90 nM, RXRa partner concentration 90 nM)
In short: as §1

[7] = system: THRa homodimer (NR concentration 90 nM)
In short: as §1

[8] = system: VDR:RXRa (NR concentration 270 nM, RXRa partner concentration 90 nM)
In short: as §1

[9] = system: VDR homodimer (NR concentration 270 nM)
In short: as §1

Row | Sequence | PBM binding z-score [1] | PBM binding z-score [2] | PBM binding z-score [3] | PBM binding z-score [4] | PBM binding z-score [5] | PBM binding z-score [6] | PBM binding z-score [7] | PBM binding z-score [8] | PBM binding z-score [9]
1 | AGTCAAAGTTCAGGACGAGGTAGCGTAAAGCACG | 2.76 | 4.44 | 4.55 | 2.81 | 2.93 | 2.9 | 0.672 | 2.43 | 2.05
2 | ATACCAAGGTGATCGTGAGGTCGTTGAAACTAAC | 2.04 | 2.53 | 1.34 | 0.72 | 1.98 | 3.84 | 3.02 | 3.53 | 3.25
3 | ATCGAAAGGTCGACGAGGTGAGTATTCACCGTTT | 3.13 | 4.29 | 4.32 | 1.13 | 4.63 | 3.65 | 0.672 | 5.38 | 0.806
4 | CGAACTAGGTCAATGACAGTGAATCTCCGCACGC | 2.77 | 3.48 | 4.07 | 1.91 | 2.36 | 2.2 | 0.673 | 1.15 | 0.425
5 | TCTATTAGTTGATTAGGGCAACGGAAACAGCGGA | 0.377 | 0.729 | 0.882 | 0.972 | 0.448 | 0.578 | 0.239 | 0.621 | 0.264
6 | AGAATGAGGTTACTAAGATCAGGGAATTGCGGTC | 1.12 | 1.25 | 1.15 | 1.43 | 1.98 | 2.28 | 0.919 | 1.42 | 0.836
7 | CAAACTAGGTCGCGAAAGGTCAAAGTCGAATGAC | 5.22 | 6.69 | 6.26 | 1.98 | 7.33 | 4.79 | 1.51 | 5.94 | 3.37
8 | TCTTGTGGATCAATAGAGGTTAAGAAAGTGCGCT | 1.26 | 0.875 | 0.534 | 0.749 | 1.22 | 2.23 | -0.3 | 1.73 | 0.314
9 | TCGAGTAGGTTAATCGGGGCATTCAGCCAACATA | 0.592 | 0.49 | 0.334 | 0.443 | 0.518 | 1.99 | -0.373 | 3.59 | 0.184
10 | CGAACGCGGGCATGAGTTGATAGCAAATGCCGAT | -0.346 | -0.206 | 0.05 | 0.305 | -0.124 | -0.413 | -0.72 | -0.376 | 0.0939
11 | CTCGAAAGATCGGTTGAGGTGAGTATACGGATAA | -0.106 | -0.00103 | -0.0275 | -0.15 | 0.118 | 3.31 | 0.715 | -0.152 | -0.316
12 | CCTTCCGGGTCACTGACAGGTTATAGCATTTGGA | 3.23 | 5.65 | 4.44 | 1.53 | 4.67 | 3.67 | 2.25 | 3.83 | 1.3
13 | CCTAGCAGGCCAGGGTCACTCACGCATTTCGCTT | 2.64 | 2.79 | 2.22 | 0.414 | 3.32 | 2.63 | 1.32 | 2.3 | 1.73
14 | CGTCCAAGGTCACTGCTAGGTCAGTGAAAGCATT | 4.78 | 7.45 | 7.04 | 3.66 | 5.2 | 4.48 | 3.39 | 5.09 | 3
15 | TCGTATAGGTAAATGCTAGGTGAAAGTCCGATCT | 0.475 | 0.402 | 0.0931 | 1.07 | 0.407 | 1.48 | 0.325 | 0.443 | -0.0661
16 | CGAACGAGGGCATGAGTTAATAGCAAATGCCGAT | 0.53 | 1.2 | 1.61 | 2.14 | 0.895 | 1.13 | -0.42 | 0.731 | 1.02
17 | AGAATGAGGTAAAGATCAGGGAAACAGAATACAT | 0.102 | 0.258 | 0.491 | -0.375 | 0.406 | 1.79 | 0.604 | 0.0577 | -0.343
18 | GCGATTGGGGCATCAGCAGGTTACCATAACTTAA | 0.917 | 0.779 | 0.543 | 0.393 | 0.323 | 1.03 | 0.429 | 0.0705 | -0.374
19 | CCAGACAGGTGCGAAGGTAACTCAGCCTCGATTA | -0.418 | -0.29 | -0.243 | 0.384 | -0.121 | -0.305 | -0.159 | -0.435 | -0.453
20 | TCTTGTAGATCAAGCAGGTGAAGAAAGCCTGAGT | -0.296 | -0.262 | -0.325 | 0.591 | 0.0351 | -0.0555 | -0.319 | 0.0815 | -0.154
21 | CGTCCAAGGTCAAGGTCATTGAAAGAGACTCGAA | 5.3 | 7.02 | 7.64 | 3.89 | 7.4 | 4.39 | 3.82 | 5.37 | 5.11
22 | ATATGTAGGTTAGCTGGGGTCATTGAGACTAGGC | 3.66 | 4.03 | 2.91 | 1.82 | 5.63 | 4.83 | 3.21 | 5.95 | 5.12
23 | CTCGAAAGGTCGGTTGAGGTTAGTATACGGATAA | 2.64 | 3.18 | 3.08 | 1.15 | 2.6 | 4.85 | 0.58 | 3.58 | 0.818
24 | ATCGATAGGTCGAAGGTGAGTATACCCACCCGAA | 0.922 | 2.06 | 1.56 | -0.262 | 2.36 | 0.837 | -0.266 | 0.776 | -0.3
25 | ATCTGTAGGTTACATCCGGGTCATTCAGGCTATG | 3 | 3.79 | 2.18 | 1.17 | 3.04 | 3.81 | 2.84 | 4.16 | 2.67
26 | CAAACTAGGTCAAAGATCAAAGTCGAGCCAACCA | 2.5 | 4.93 | 4.62 | 1.97 | 5.28 | 2.9 | 0.494 | 2.52 | 0.479

Row | Sequence | PBM binding z-score [1] | PBM binding z-score [2] | PBM binding z-score [3] | PBM binding z-score [4] | PBM binding z-score [5] | PBM binding z-score [6] | PBM binding z-score [7] | PBM binding z-score [8] | PBM binding z-score [9]
27 | CGTCCAAGATCAAAGGTCAGTGAAGAGATGACGG | 4.44 | 4.65 | 4.54 | 0.609 | 5.07 | 2.59 | 0.239 | 3.08 | 1.07
28 | GCTAGCAGGCCATTTGAGTCACTCAATGACGGGC | -0.381 | -0.0759 | 0.0765 | -0.0136 | -0.11 | 0.249 | -1.02 | -0.568 | -0.525
29 | TCAAACAGGTGAAGGTAACTCAGGTACGCAGTCG | 0.716 | 0.691 | 0.597 | 1.43 | 1.13 | 1.44 | 0.12 | 1.13 | 0.467
30 | CCATACAGGTGAAAGGTAACTCAGTCTGGTACGC | 0.92 | 1.41 | 0.917 | 0.261 | 2.32 | 1.08 | 0.069 | 0.988 | -0.101
31 | TCATATCGGTAAAGGTGAAAGTCGAACGATATGA | 1.32 | 1.5 | 1.16 | 0.447 | 1.95 | 1.19 | -0.551 | 0.691 | -0.566
32 | CAGAGTAGGTTATGGGGCATTCAGGCAACGGTGA | 1.24 | 0.814 | 0.945 | -0.321 | 0.947 | 0.691 | 0.428 | 0.214 | 0.315
33 | CGAACTAGGTCAGAACAGGACAGTGTAGGATGAT | 2.16 | 2.56 | 3.47 | 0.551 | 1.28 | 3.47 | 0.227 | 0.86 | 0.291
34 | AATACAGGGTCACTAGGCCAGAGAAGGTACGAAT | 3.45 | 5.18 | 4.96 | 2.58 | 5.52 | 3.52 | 1.18 | 4.08 | 2.31
35 | CCTACTGGGCCAAAGGTCACTGATTCCAATGCTC | 4.91 | 6.24 | 5.46 | 0.634 | 7.03 | 3.42 | 1.29 | 4.55 | 1.88
36 | TCATATAGGTAAACAGGTGAAAGTGCGTAAGTTA | 1.09 | 0.642 | 0.552 | 1.66 | 1.17 | 0.829 | 0.583 | 1.29 | 0.623
37 | TAGCCTAGGTCATGGGCCAGTATGCCACGCGAAC | 3.09 | 4.15 | 4.47 | 0.363 | 3.54 | 3.07 | 1.16 | 1.98 | 0.214
38 | ATCGAAAGGTCGACGAGATGAGTATACACCGTTT | 2.29 | 3.91 | 3.95 | 1.01 | 4.04 | 1.72 | -0.43 | 2.46 | 0.403
39 | CCTTAAGGGTCACTGACAGGTTATAGCATTTGGA | 4.71 | 7.23 | 6.91 | 3.42 | 6.82 | 3.85 | 0.468 | 5 | 2.04
40 | CGAACTAGGTCAGAACAAGACAGTGAAGGATGAT | 1.79 | 2.37 | 3.15 | 0.577 | 1.31 | 1.32 | 0.101 | 0.215 | 0.237
41 | TGTAGCAGGCCAGAGGGTCACTCAAGAGGTACGG | 2.85 | 2.8 | 2.7 | -1.32 | 2.64 | 1.59 | -0.464 | 1.46 | 0.427
42 | CGTCCAAGGTCCGAGAGGTCAGTGAATGCCGAGT | 3.86 | 3.1 | 3.53 | 1.19 | 2.4 | 2.67 | 1.18 | 3.27 | 2.95
43 | GCAGACAGGTGAAACGCAGGTGACTCAGGGTGGC | 0.561 | 1.85 | 0.482 | -0.723 | 0.927 | 1.56 | -0.166 | -0.335 | -0.391
44 | GCAGACAGGTGAAACGCACGTAACTCAGGGTGGC | -0.115 | 0.327 | 0.0511 | -0.335 | 0.528 | -0.124 | -0.367 | -0.568 | -0.768
45 | TGAATGAGGTTAAACATCAGGGAACGTGGCGTCG | 0.708 | 2.37 | 1.44 | 1.35 | 3.15 | 2.65 | 0.474 | 1.87 | 0.833
46 | CCGACTGGGGCAGAAAGGTTACCATACCATCCGG | 1.96 | 1.73 | 1.25 | -0.648 | 1.61 | 0.85 | -0.396 | 0.836 | -0.314
47 | ACTATTAGTTGACTTAGGGCAACGGATACGACGC | 0.939 | 0.643 | 1.01 | 0.466 | 0.497 | 1.47 | 0.279 | 0.248 | -0.0346
48 | AGAACGAGGGCACGCTGAGTTTATAGCAGAGTAG | 1.45 | 2.31 | 2.32 | 2.18 | 1.5 | 2.15 | -0.111 | 3.94 | 4.06
49 | TCGAGTAGGTTAGTCGGGGCATTCACCCAACATA | 0.552 | 0.0959 | -0.000869 | 0.343 | 0.097 | 1.31 | 0.381 | 2.41 | 0.754
50 | CCGAGTAGGTTATGGGGCATGCAGGCAACGGTGA | 1.15 | 0.72 | 0.548 | -0.675 | 0.867 | 0.102 | -0.321 | -0.196 | -0.0729
51 | CCTTACGGGTCACTCCAGGGTATAGCATCGGAGT | 2.55 | 4.23 | 4.17 | 0.964 | 4.2 | 4.35 | -0.222 | 3.25 | 0.88
52 | CCGAGTAGGTTATGGGTCATTCAGGCAACGGTGA | 2.66 | 2.52 | 2.15 | 0.565 | 3.06 | 2.29 | 0.87 | 2.67 | 1.42
